Screening data as filed in PubChem BioAssay.
In the library only some 8% were active in any assay of this set; here they are far more common.
HT1080 IDH1KD tx: qHTS for induction of synthetic lethality in tumor cells producing 2HG: qHTS for the HT-1080-IDH1KD cell line | AID 686971, 2013 | 2% of 360,000 active | Potency, µM (top dose mostly 46.1 µM), inactives show top-dose activity, negative = toxicity, usual class: cytotoxic | HT-1080 IDH1 knockdown viability, ATP luminescence, 48 h;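 note: 0% = DMSO wells and -100% = cell-free medium wells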
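Viability of IDH1-knockdown HT-1080 fibrosarcoma cells was assessed by CellTiter-Glo after 48 h at 37 °C with titrated compound; concentration-effect curves were classified by fit quality and response size.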
HT1080NT lethal: qHTS for induction of synthetic lethality in tumor cells producing 2HG: qHTS for the HT-1080-NT fibrosarcoma cell line; HT-1080-NT fibrosarcoma viability, CellTiter-Glo ATP luminescence, 48 h; Potency, µM (titrated, usually from 46.1 µM), without a hit: top-dose activity, negative = less viability, actives largely listed as cytotoxic; 1.6% of 360,000 active;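 note: NT is the 2HG producing partner of a matched IDH1 knockdown line; 0% = DMSO-treated cells and -100% = media-only wells without cells; nearly all actives have a fitted effect of over 55% in size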
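Toxicity toward the 2HG-producing NT line was scored as %Activity, normalised to DMSO and no-cell wells, from CellTiter-Glo luminescence after 48 hours' treatment.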
SW480 rerep: A quantitative high throughput screen for small molecules that induce DNA re-replication in SW480 colon adenocarcinoma cells. SW480 DNA re-replication, Hoechst DNA content imaging, 48 h. Potency, µM (titrated, usually from 46.1 µM), for the others: at the highest dose re-replication activation, usual class: activators. 1.8% of 340,000 active. AID 624297, 2012; note: % of control where 0% means no effect; nearly all actives have a fitted effect of over 55% in size
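DNA re-replication was detected as more nuclei of elevated Hoechst intensity after 48 hr exposure to compound (23 nL pinned per well of 250 cells).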
KB-V1 cytotox: qHTS assay for MDR1-selective chemotherapeutics: Primary screen using the drug-selected MDR subline cells KB-V1; 3.4% of 400,000 active; KB-V1 MDR cells viability, CellTiter-Glo, 72 h; Potency, µM (doses to about 46.1 µM), most hits filed as cytotoxic; note: % is set by controls: 0 for no effect and ±100 for the full control effect; nearly all actives have a fitted effect of over 60% in size
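qHTS viability screen in drug-selected KB-V1 MDR cells: 72 h compound treatment at 37 degrees C, ATP luminescence end point.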
KB-3-1 tox: qHTS assay for MDR1-selective chemotherapeutics: Primary screen using the parental adenocarcinoma cell KB-3-1; 1.4% of 400,000 active; KB-3-1 viability, CellTiter-Glo ATP luminescence, 72 h; Potency, µM (top dose mostly 46.1 µM), actives largely listed as cytotoxic; note: % is set by controls: 0 for no effect and ±100 for the full control effect; nearly all actives have a fitted effect of over 60% in size
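Screening of KB-3-1 cells (DMEM, 10% FBS, phenol-red free) ran from lowest to highest compound concentration; after 72 h at 37 °C viability was read luminescently and curves fitted.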
MCF10A rerep: A quantitative high throughput screen for small molecules that induce DNA re-replication in MCF 10a normal breast cells | MCF 10A DNA re-replication, Hoechst nuclear intensity, 48 h | Potency, µM (series often up to 46.1 µM), without a hit: top-dose activity, positive = re-replication, usual class: activators | 2.9% of 350,000 active | AID 624296, 2012; note: % of control where 0% means no effect; nearly all actives have a fitted effect of over 50% in size
* = called active by the depositor; i = inactive; u = inconclusive; x = no result shown. Calls come from the whole dose curve; as a rule, active = well fitted curve in the direction sought with a large enough effect; inconclusive = small, poorly fitted or top-dose-only effect, or another doubt; inactive = no such curve, though single readings can be large; an effect the other way counts as inactive or inconclusive. Potency is the fitted concentration of half-maximal effect.

SMILES	HT1080 IDH1KD tx	HT1080NT lethal	SW480 rerep	KB-V1 cytotox	KB-3-1 tox	MCF10A rerep
Cc1ccc(Nc2nc(NCc3ccco3)c3ccccc3n2)cc1	23µM*	u	u	u	u	u
COc1cc(NC(=O)c2cccs2)c(OC)cc1NC(=O)CCC(=O)Nc1ccc(C)cc1	-12%	-2%	u	u	i	21µM*
Cc1ccc(CNC(=O)C(C)n2c(=O)cc(C(F)(F)F)c3c(C)nn(C)c32)cc1 (stereo not given)	x	x	x	i	i	x
CCN(CC(=O)Nc1ccc2c(c1)OCCO2)C(=O)/C=C/c1ccc([N+](=O)[O-])cc1	15%	7%	-2%	21µM*	i	21%
Cc1cc(CCNC=O)c(C)c2c1sc1ccccc12	-10%	-6%	3%	16µM*	16µM*	u
COC(=O)N1C(=O)[C@@](c2ccc(OC)cc2)(C(C)C)N1C(=O)OC	-14%	-19%	21µM*	i	i	u
N=c1c2c(-c3ccccc3)c(-c3ccccc3)oc2ncn1CCCN1CCOCC1	-22%	-30%	u	23µM*	u	12µM*
O=C1/C(=C\c2ccccc2)CCC/C1=C/c1ccccc1	u	u	u	u	u	15µM*
COc1ccc(S(=O)(=O)N2CCCCC2)cc1NC(=O)CCNC(=O)c1ccc(Br)cc1	11%	10%	-5%	u	i	1%
O=C(Nc1ccc(S(=O)(=O)N2CCC(c3nc4ccccc4s3)CC2)cc1)c1ccccc1	x	x	x	i	i	x
COc1cc(OC)c(OC)cc1CNCCCSc1nnnn1C	x	x	x	u	i	x
COc1ccc(-c2cc(C)nc(SCC(=O)c3cccc([N+](=O)[O-])c3)n2)cc1	25%	14%	1%	i	i	u
CC(=O)Nc1ccc(/C=N/N2CCCCC2)cc1	1%	-4%	0%	i	i	-1%
O=C(Nc1cc(C(=O)N2CCN(c3ccccc3)CC2)ccc1Cl)c1cccs1	-8%	-3%	3%	8.2µM*	i	0%
Cc1ccc(-n2cnc(N)c2C(=O)c2cccc([N+](=O)[O-])c2)cc1	-14%	-18%	u	u	i	15µM*
CCCCNC(=O)Cn1c(SCc2cccc(F)c2)nc2ccncc21	x	x	x	i	i	x
CC(C)(C)n1nnnc1C(c1ccccc1)N1CCN(C(=O)c2ccco2)CC1 (stereo not given)	15%	13%	x	u	i	x
COc1ccccc1Nc1nc(NCc2ccco2)c2ccccc2n1	23µM*	21µM*	-24%	u	i	23µM*
Cc1ccc(NC(=O)/C(C#N)=C/c2ccccc2Cl)cc1C	x	x	x	i	u	x
COc1cccc(NS(=O)(=O)CC23CCC(CC2=O)C3(C)C)c1 (stereo not given)	-5%	1%	3%	i	i	2%
N=c1n(CCN2CCOCC2)c2ccccc2n1CC(O)COc1ccccc1 (stereo not given)	-8%	-2%	-7%	i	i	-5%
CN(Cc1cccc(F)c1)C(=O)c1cccc(S(=O)(=O)N2CCN(Cc3ccccc3)CC2)c1	-5%	-1%	-2%	u	u	13%
Cc1ccc(NC(=O)COC(=O)CC2CC3CCC2C3)cc1S(=O)(=O)N1CCOCC1 (stereo not given)	6%	-2%	-1%	i	i	0%
Cc1c(Cl)cccc1NC(=O)CNS(=O)(=O)c1cccs1	x	x	x	i	i	x
O=S(=O)(NCc1c(Cl)cccc1Oc1ccccc1)c1ccc(F)cc1	3%	-2%	u	i	16µM*	u
SMILES	HT1080 IDH1KD tx	HT1080NT lethal	SW480 rerep	KB-V1 cytotox	KB-3-1 tox	MCF10A rerep
COc1ccc2cnnc(SCC(=O)Nc3ccc(C(=O)O)cc3)c2c1OC	7%	2%	-3%	u	i	-1%
O=C1CC(=Nc2ccccc2)NN1c1ccccc1	u	18µM*	4%	i	u	u
COc1ccc(N(Cc2cccs2)C(=O)c2ccccc2C)cc1	x	x	x	u	i	x
CC1(C(=O)NCc2ccccc2)Cc2c(-c3cccc(C(F)(F)F)c3)ccnc2O1 (stereo not given)	3.7µM*	u	x	6.5µM*	16µM*	x
CCOc1ccc(NC(=O)c2c(NCc3cccnc3)sc3c2CCCC3)cc1	x	x	x	i	i	x
COc1ccc(-c2ccc3c(c2)S(=O)(=O)c2cccc(C(=O)NCc4cccc(OC(F)(F)F)c4)c2C3=O)cc1OC	-2%	6%	10%	i	i	1.8µM*
CC(C)Oc1ccc(C(=O)NC2CCCCC2)cc1	4%	7%	2%	i	i	-3%
O=C(/C=C/c1ccc2c(c1)OCO2)Nc1nc(-c2ccccc2)cs1	u	-1%	-2%	u	7.3µM*	u
CC(C)CCCC(C)NC(C)C (stereo not given)	x	x	1%	x	x	-8%
CC[C@]12c3[nH]c4cc(CCC(=O)N(C)C)ccc4c3CCN1C(=O)[C@@H](CC(=O)NCCN1CCOCC1)C[C@@H]2C(=O)N1CCN(C(=O)c2ccco2)CC1	10%	1%	0%	i	i	u
O=C(NC1CCCCC1)N1CCC(c2nc(-c3ccc(S(=O)(=O)N4CCCC4)cc3)no2)CC1	-1%	-1%	u	2.6µM*	8.2µM*	u
O=C(O)c1cccc2c1Cc1cc([N+](=O)[O-])ccc1-2	-21%	0%	-3%	i	u	2%
COc1ccc(Cn2c(C3CCCCC3)nc3c(c(=O)c4ccccc4n3C)c2=O)cc1	6%	3%	-4%	u	i	-2%
O=C(CN1CCCc2ccccc21)N/N=C/c1ccc(F)cc1F	-14%	6%	-3%	i	i	u
CC(C)c1ccc2c(c1)C1(NN=C(c3ccccc3)S1)C(=O)N2 (stereo not given)	u	26µM*	8.2µM*	i	u	1.3µM*
CCOC(=O)C1CCCN(C(=O)Cc2ccc(OC)c(OC)c2)CC1 (stereo not given)	3%	12%	x	21µM*	u	x
